Measurements from PubChem BioAssay.
The source made the active and inactive calls. The rule behind the calls is not given here. Where a SMILES comes first, the peptide text is derived from it. The star is where a group is joined. Boc = CC(C)(C)OC(=O)*

These molecules were tested against Pantothenate synthetase (Mycobacterium tuberculosis (strain ATCC 25618 / H37Rv)) (UniProt P9WIL5) (assay: Recombinant Mtb pantothenate synthetase (PanC) inhibitors, coupled enzyme, confirmatory (AID 375;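 note: 0% = full reaction with vehicle and 100% = no enzyme background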)). Conditions: coupled enzyme assay; at 10 µM, stronger effect = higher value.
Pantothenate synthetase (Mycobacterium tuberculosis (strain ATCC 25618 / H37Rv)), sequence (P9WIL5 whole entry, looked up): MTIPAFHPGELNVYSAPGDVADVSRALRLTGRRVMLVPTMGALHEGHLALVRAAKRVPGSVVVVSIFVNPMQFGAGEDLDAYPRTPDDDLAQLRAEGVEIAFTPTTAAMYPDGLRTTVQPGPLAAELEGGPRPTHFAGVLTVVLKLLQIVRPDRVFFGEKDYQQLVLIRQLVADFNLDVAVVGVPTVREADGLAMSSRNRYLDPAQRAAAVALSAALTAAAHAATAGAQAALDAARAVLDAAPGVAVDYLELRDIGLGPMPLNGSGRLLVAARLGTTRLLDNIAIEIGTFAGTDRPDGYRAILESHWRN

| SMILES | inhibition |
| --- | --- |
| COc1ccccc1-n1c(-c2cccnc2)n[nH]c1=S | 0% (inactive) |
| N#Cc1c(N2CCCC2)nc(N)c2c(N)nc(N3CCCC3)cc12 | 0% (inactive) |
| CSc1ccc(-c2cc(=O)c3ccccc3o2)cc1 | 5% (inactive) |
| COc1ccccc1-n1c(=O)[nH]c2c(C(N)=O)nc(CC(C)C)nc21 | 0% (inactive) |
| COc1cc(NC(=O)Nc2cccc(C(C)=O)c2)cc(OC)c1OC | 0% (inactive) |
| Cc1cccc(NC(=O)C2CCCN(C(=O)Nc3ccccc3)C2)c1C (stereo not given) | 2% (inactive) |
| O=C(O)Cn1cc(C(=O)c2ccco2)c2ccccc21 | 4% (inactive) |
| O=C(COc1ncnc2ccccc12)NCc1ccc2c(c1)OCO2 | 0% (inactive) |
| COC(=O)c1ccc(NC(=O)C(C)N2C(=O)c3ccccc3C2=O)cc1 (stereo not given) | 8% (inactive) |
| CC(=O)c1c(C)nn(CC(O)COc2ccc3c(c2)CCC3)c1C (stereo not given) | 0% (inactive) |
| CC1=C(C(=O)Nc2ccccc2)C(c2cccs2)C(C#N)=C(SCC#N)N1 (stereo not given) | 5% (inactive) |
| COc1ccc(CNCC(=O)Nc2cc(C)nn2-c2nc(C)cc(C)n2)cc1OC | 0% (inactive) |
| CCCCN(CCCC)CCCNC(=O)CC1Oc2ccc(C)cc2NC1=O (stereo not given) | 3% (inactive) |
| Cc1nc(-c2cccc(N)c2)cs1 | 0% (inactive) |
| CC1(C)C2CCC1(C)C(OC(=O)CSc1nc(N)cc(=O)[nH]1)C2 (stereo not given) | 0% (inactive) |
| O=C(NCc1ccccc1)C1CCN(S(=O)(=O)N2CCCCCC2)CC1 | 2% (inactive) |
| O=C(Nc1cccc(F)c1)c1cccc(S(=O)(=O)N2CCOCC2)c1 | 0% (inactive) |
| CCOc1ccc(NC(=O)C2CC(=O)N(C(C)C)C2)cc1 (stereo not given) | 2% (inactive) |
| CC(c1nnc(SCC(=O)Nc2sccc2C#N)n1-c1ccc(Cl)cc1)N(C)C (stereo not given) | 0% (inactive) |
| O=C(O)C1CC(=O)N(c2ccc(OCc3c(F)cccc3Cl)cc2)C1 (stereo not given) | 2% (inactive) |

| SMILES | inhibition |
| --- | --- |
| CCN1CCN(Cc2c(C)[nH]c3ccc(OC)cc3c2=O)CC1 | 1% (inactive) |
| COc1ccc(Cl)cc1Nc1nc(C)cc(=O)[nH]1 | 3% (inactive) |
| N#CCc1nc2c3c4c(sc3ncn2n1)CCCC4 | 7% (inactive) |
| Nc1nc(-n2cnnc2)nn1-c1ccccc1 | 0% (inactive) |
| O=C1CS/C(=N\C(=O)N2c3ccccc3Sc3ccccc32)N1 | 0% (inactive) |
| CC(=O)OC(C(=O)NC1CCCCC1)c1ccncc1 (stereo not given) | 10% (inactive) |
| CCn1c(C)nc2cc(C(=O)OC(C(F)(F)C(F)F)C(F)(F)C(F)F)ccc21 | 0% (inactive) |
| Cc1cc2c(cc1C)-c1nnnn1C(C)(C)C2 | 4% (inactive) |
| CCCCc1nccn1CCn1ccnc1CCCC | 0% (inactive) |
| COc1ccc(-c2cc(C(F)(F)F)nc(SCC(=O)NCc3ccco3)n2)cc1OC | 3% (inactive) |
| O=C(O)c1cccnc1Nc1cccc(C(F)(F)F)c1 | 0% (inactive) |
| O=C(C1CCN(S(=O)(=O)c2cccnc2)CC1)N1CCN(c2ccc(Cl)cc2)CC1 | 0% (inactive) |
| CC(=O)N1CCN(c2ccc(S(=O)(=O)N3CCCCC3)cn2)CC1 | 0% (inactive) |
| CCOC(=O)N1CCC(c2cc(=O)n3[nH]c(C)c(-c4ccc(F)cc4)c3n2)CC1 | 0% (inactive) |
| COc1c(C(=O)Nc2c(C)n(C)n(-c3ccccc3)c2=O)ccc2ccccc12 | 0% (inactive) |
| COc1cccc(NC(=O)N(CCCN2CCOCC2)C(C)c2cc3cccc(OC)c3o2)c1 (stereo not given) | 0% (inactive) |
| COc1cccc(OCc2nc3c4cnn(-c5ccccc5)c4ncn3n2)c1 | 0% (inactive) |
| CC(=O)Nc1ccc(NC(=O)Cn2cnc3c(cnn3C(C)(C)C)c2=O)cc1 | 3% (inactive) |
| CC(C)CC(NC(=O)OC(C)(C)C)C(=O)NC(C(=O)NC(C)C(N)=O)C(C)C (stereo not drawn) (Boc-Leu-Val-Ala-NH2; configuration not given here) | 16% (inactive) |
| COc1ccc(C2CC(c3cccs3)n3nc(N)nc3N2)cc1 (stereo not given) | 0% (inactive) |
